From PubChem BioAssay AID2284196 (EPA ToxCast)
The source made the active and inactive calls. How the source made its calls: active means hit-call score of the fitted dose curve at least 0.9, where 1 is the maximum; inactive means score below 0.9.

target: human Peripheral-type Benzodiazepine Receptor (PBR/TSPO) Antagonism, TSPO (gene 706) (UniProt P30536); assay: ERF_FR_MP_hTSPO: Eurofins (ERF) Radioligand Binding LeadHunter Assay for human Peripheral-type Benzodiazepine Receptor (PBR/TSPO) Antagonism
Description: ERF_FR_MP_hTSPO is a biochemical, single-readout assay that uses extracted gene-proteins in a cell-free assay. Measurements were taken 0.25 hour after chemical dosing in a 96-well plate. See PBR Human Binding (Antagonist Radioligand) Assay, Cerep.ERF_FR_MP_hTSPO is an assay component calculated from the ERF_FR_MP_hTSPO assay. It is designed to measure radioligand binding using a type of binding reporter as detected by scintillation counting with radiometry technology.Data from the assay component ERF_FR_MP_hTSPO was analyzed at the assay endpoint, ERF_FR_MP_hTSPO, in the positive analysis fitting direction relative to DMSO as the negative control and baseline of activity. Using a type of binding reporter, loss-of-signal activity can be used to understand changes in binding as they relate to gene TSPO. To generalize the intended target to other relatable targets, this assay endpoint is annotated to the membrane protein intended target family, where the subfamily is mitochondrial associated translocator protein.
Human glioblastoma U118MG cells are used to prepare peripheral benzodiazepine receptor in modified Tris-HCl buffer pH 7.4. A 100 ug aliquot is incubated with 0.2 nM [3H] PK-11195 for 15 minutes at room temprature. Non-specific binding is estimated in the presence of 10 uM PK-11195. Membranes are filtered and washed, the filters are then counted to determine [3H] […]

Chain of human Peripheral-type Benzodiazepine Receptor (PBR/TSPO) Antagonism, TSPO (gene 706) (P30536 whole entry, looked up): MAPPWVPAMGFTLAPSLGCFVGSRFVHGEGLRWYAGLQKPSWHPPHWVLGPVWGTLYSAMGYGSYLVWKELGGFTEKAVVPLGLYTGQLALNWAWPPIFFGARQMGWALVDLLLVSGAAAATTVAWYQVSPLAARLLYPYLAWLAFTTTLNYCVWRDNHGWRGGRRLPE

Structure (SMILES) | AC50 | outcome
O=C(/C=C/c1ccc(O)cc1)CC(=O)/C=C/c1ccc(O)cc1 | 891 nM (active) | 
COc1cc(CCC(=O)CC(=O)CCc2ccc(O)c(OC)c2)ccc1O |  | inactive
